Laboratory results as given in PubChem BioAssay.
Active and inactive are the calls of the source. Unless noted, how the calls were made is not given here.

What was measured:
[1] = HepG2 liver cancer cell viability effects, profiling panel, resazurin fluorescence, 24 h, PK04 Diversity Set (AID 1172); settings: higher = more signal
[2] = basal S. cerevisiae growth modulation, no modifier, primary screen, OD600, strain BY4716, 24 h, basal condition (AID 1173); settings: OD600, 24 h, higher = more signal, called active from +8 up or from −8 down
[3] = MM1S myeloma cell viability, profiling panel, resazurin fluorescence, basal, 24 h, PK04 Diversity Set (AID 1174); settings: higher = more signal, called active from +8 up or from −8 down;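 further: MM1S multiple myeloma cell line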
[4] = molecular target: Dihydroorotate dehydrogenase (quinone), mitochondrial (Plasmodium falciparum (isolate 3D7)) (UniProt Q08210); assay: PfDHODH enzyme inhibitors, primary screen, biochemical, C-terminal His tag, absorbance 600 nm (AID 1175); settings: DCIP absorbance 600 nm, higher = more signal, called active from +8 up or from −8 down;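 further: recombinant parasite enzyme with a five histidine tag at its C terminus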
[5] = P. aeruginosa biofilm formation inhibitors, primary screen, strain PAO1, LB-PBS medium, absorbance 600 nm (AID 1176); settings: P. aeruginosa PAO1 growth/biofilm, A600, 12 h; higher = more signal
[6] = S. cerevisiae RM11-1a growth modifiers, primary screen, strain RM11-1a, OD600, basal, 24 h (AID 1177); settings: OD600, 24 h, higher = more signal, called active from +8 up or from −8 down;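 further: cultures grown under basal conditions with no added stressor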
[7] = E. coli acrAB mutant growth effects, primary screen, E. coli filamentation inducers, strain DRC39, OD650, 24 h (AID 1178); settings: higher = more signal, called active from +8 up or from −8 down;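 further: growth measured as culture turbidity by optical density at 650 nm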
[8] = E. coli acrAB mutant growth effects, primary screen, E. coli filamentation inducers, strain DRC39, OD650, 48 h (AID 1179);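 further: screen aims at cell division blockers that make cells filament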; settings: E. coli DRC39 delta-acrAB growth, higher = more signal, called active from +8 up or from −8 down
[9] = RPMI8226 myeloma cell viability, profiling panel, resazurin fluorescence, basal, 24 h, PK04 Diversity Set (AID 1180); settings: higher = more signal;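 further: RPMI8826 multiple myeloma cell line at 5000 cells per well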
[10] = molecular target: E3 ubiquitin-protein ligase XIAP (Homo sapiens) (UniProt P98170); assay: XIAP binders, primary screen, biophysical, small-molecule microarray, fluorescence 635 nm (AID 1181); settings: small-molecule microarray binding, higher = more signal;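 further: score merges 667 nm emission and signal to noise over triplicate slides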
[11] = system: XIP peptide (Xip251-270) binding; assay: small-molecule binders of XIP peptide, primary screen, biochemical, small-molecule microarray, fluorescence 635/667 nm, 0.1 µg/mL protein (AID 1182); settings: fluorescent protein binding, 635 nm, higher = more signal, called active from +8 up or from −8 down
XIP peptide (Xip251-270) = assay: small-molecule binders of XIP peptide, primary screen, biochemical, small-molecule microarray, fluorescence 635/667 nm, 0.5 µg/mL protein (AID 1183); settings: small-molecule microarray binding, fluorescence 635 nm; higher = more signal
[12] = Plasmodium falciparum growth inhibition, primary screen, strain 3D7, DAPI fluorescence, 100 nL (AID 1184);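 further: parasites grown inside human red blood cells in medium with human serum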; settings: P. falciparum 3D7 growth, 3 d, higher = more signal
[13] = molecular target: Homeobox protein Hox-A13 (Mus musculus) (UniProt Q62424); assay: inhibitors of HoxA13-DNA binding, primary screen, biochemical, fluorescence polarization, labeled oligonucleotide (AID 1185); settings: 15 min, higher = more signal, called active from +8 up or from −8 down
[14] = inhibitors of hydroxyurea-induced Chk1 phosphorylation, primary screen, imaging, HeLa, phospho-Chk1 antibody, percent positive cells (AID 1186); settings: hydroxyurea-induced phospho-Chk1 immunofluorescence imaging, higher = more signal
[15] = inhibitors of hydroxyurea-induced Chk1 phosphorylation, primary screen, imaging, HeLa, phospho-Chk1 nuclear intensity (AID 1187); settings: hydroxyurea-induced phospho-Chk1 immunofluorescence imaging, higher = more signal

Chain of Homeobox protein Hox-A13 (Mus musculus) (Q62424 whole entry, looked up): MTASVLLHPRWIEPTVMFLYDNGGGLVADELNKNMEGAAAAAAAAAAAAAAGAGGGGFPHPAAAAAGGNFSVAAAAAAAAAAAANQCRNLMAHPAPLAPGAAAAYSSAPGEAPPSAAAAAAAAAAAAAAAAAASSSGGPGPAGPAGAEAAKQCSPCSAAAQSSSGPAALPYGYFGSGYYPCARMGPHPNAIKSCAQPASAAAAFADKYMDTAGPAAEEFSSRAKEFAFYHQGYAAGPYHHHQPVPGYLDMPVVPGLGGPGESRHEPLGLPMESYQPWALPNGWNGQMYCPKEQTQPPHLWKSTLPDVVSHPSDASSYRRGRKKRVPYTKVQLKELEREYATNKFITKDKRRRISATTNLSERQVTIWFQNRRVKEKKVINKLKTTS
Chain of Dihydroorotate dehydrogenase (quinone), mitochondrial (Plasmodium falciparum (isolate 3D7)) (Q08210 whole entry, looked up): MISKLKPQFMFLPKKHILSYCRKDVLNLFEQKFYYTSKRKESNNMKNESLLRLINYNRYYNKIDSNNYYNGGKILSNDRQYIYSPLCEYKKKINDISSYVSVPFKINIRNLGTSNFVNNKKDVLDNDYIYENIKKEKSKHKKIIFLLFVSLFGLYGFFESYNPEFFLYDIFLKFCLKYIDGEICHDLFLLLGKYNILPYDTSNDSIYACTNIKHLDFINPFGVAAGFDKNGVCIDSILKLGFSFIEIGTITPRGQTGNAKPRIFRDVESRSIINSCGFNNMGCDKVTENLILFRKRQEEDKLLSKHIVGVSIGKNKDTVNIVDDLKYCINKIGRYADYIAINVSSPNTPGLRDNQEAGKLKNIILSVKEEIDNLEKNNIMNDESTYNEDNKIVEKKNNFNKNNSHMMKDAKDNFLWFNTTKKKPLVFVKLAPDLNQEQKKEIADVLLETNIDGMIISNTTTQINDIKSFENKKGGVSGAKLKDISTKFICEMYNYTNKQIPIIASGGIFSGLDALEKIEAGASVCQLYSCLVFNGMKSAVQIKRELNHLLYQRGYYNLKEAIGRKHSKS
Chain of E3 ubiquitin-protein ligase XIAP (Homo sapiens) (P98170 whole entry, looked up): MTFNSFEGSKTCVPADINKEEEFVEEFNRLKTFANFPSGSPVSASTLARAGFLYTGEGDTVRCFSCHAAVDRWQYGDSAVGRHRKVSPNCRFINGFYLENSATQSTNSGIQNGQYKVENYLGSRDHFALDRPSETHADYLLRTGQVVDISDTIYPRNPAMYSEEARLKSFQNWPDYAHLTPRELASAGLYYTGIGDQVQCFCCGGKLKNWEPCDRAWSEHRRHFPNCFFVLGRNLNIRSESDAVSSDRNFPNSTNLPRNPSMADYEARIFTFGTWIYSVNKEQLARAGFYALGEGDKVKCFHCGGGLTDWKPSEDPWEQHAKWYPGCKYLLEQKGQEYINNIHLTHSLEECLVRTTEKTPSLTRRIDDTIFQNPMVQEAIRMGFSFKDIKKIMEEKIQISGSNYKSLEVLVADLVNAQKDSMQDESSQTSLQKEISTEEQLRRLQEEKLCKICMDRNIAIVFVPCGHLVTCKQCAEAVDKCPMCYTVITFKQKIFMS

SMILES	z-score [1]	z-score [2]	z-score [3]	composite z-score [4]	z-score [5]	z-score [6]	z-score [7]	z-score [8]	z-score [9]	composite z-score [10]	composite z-score [11]	composite z-score (XIP peptide (Xip251-270))	z-score [12]	z-score [13]	z-score [14]	z-score [15]
CCOC(=O)C[C@H]1[C@H](OC(=O)c2ccc(-c3ccccc3)cc2)[C@@H](NC(=O)c2ccccc2)c2cc(OCCCO)ccc2N1C(=O)Cc1ccc(OC)cc1	-0.161	0.742 (inactive)	0.393 (inactive)	0.593 (inactive)	0.845 (inactive)	1.47 (inactive)	0.835 (inactive)	0.451 (inactive)	-0.041	-0.0936	-0.11 (inactive)	-0.664	-1.09	-1.36 (inactive)	-0.0036 (inactive)	0.16 (inactive)
O=C(CS)NCCCCCNC(=O)[C@@H]1C[C@@H]2C(=O)NCC(=O)N2[C@@H]1c1cccc(OCCO)c1	-0.28	-1.01 (inactive)	0.648 (inactive)	-0.61 (inactive)	0.752 (inactive)	-2.63 (inactive)	1.95 (inactive)	2.01 (inactive)	0.847	-0.103	1.96 (inactive)	0.343	0.082	-3.25 (inactive)	-0.128 (inactive)	0.361 (inactive)
C=C(CCCC)/C(=C/C[C@H](OC(C)=O)c1ccccc1OCCO)c1cnc2ccccc2c1	-0.671	-0.468 (inactive)	-1.37 (inactive)	-5.76 (inactive)	0.26 (inactive)	1.15 (inactive)	-0.709 (inactive)	-0.742 (inactive)	-0.905	-0.13	2.68 (inactive)	0.657	-2.52	-5.13 (inactive)	0.444 (inactive)	0.328 (inactive)
COc1ccc(NC(=O)O[C@H]2[C@H](OC(=O)c3cc4ccccc4[nH]3)[C@@H](OC(=O)c3cc4ccccc4[nH]3)[C@@H](OC)O[C@@H]2CO)cc1	-1.08	-0.302 (inactive)	-1.68 (inactive)	-0.558 (inactive)	0.305 (inactive)	-0.575 (inactive)	1.13 (inactive)	1.53 (inactive)	-1.69	0.103	1.54 (inactive)	-0.135	-2.16	-3.86 (inactive)	-0.335 (inactive)	-0.331 (inactive)
Cc1ccc([C@H]2C(C(=O)O)=CCN2S(=O)(=O)c2ccc(C)cc2)cc1	-0.585	0.292 (inactive)	-0.81 (inactive)	-0.381 (inactive)	-0.088 (inactive)	-0.114 (inactive)	-0.429 (inactive)	-0.392 (inactive)	-0.325	0.296	-0.609 (inactive)	0.66	0.546	-2.98 (inactive)	0.586 (inactive)	-0.222 (inactive)
COc1ccc(CCNC(=O)[C@@]2(C)c3ccccc3C(=O)N(c3ccc(C)cn3)[C@H]2c2ccc(CO)cc2)cc1	0.437	-0.673 (inactive)	0.978 (inactive)	-0.907 (inactive)	-0.301 (inactive)	0.0798 (inactive)	0.0083 (inactive)	0.737 (inactive)	0.933	-0.0838	1.66 (inactive)	0.639	1.36	-1.58 (inactive)	0.366 (inactive)	0.822 (inactive)
Cc1ccc(C2C3C(=O)CC4C(=O)N(c5ccccc5)C(=O)C4C3CN2S(=O)(=O)c2ccc(C)cc2)cc1 (centres undefined)	-0.419	1.05 (inactive)	-0.936 (inactive)	-0.274 (inactive)	0.201 (inactive)	1.24 (inactive)	-0.478 (inactive)	0.384 (inactive)	-0.82	-0.173	0.053 (inactive)	0.785	0.395	-3.61 (inactive)	0.951 (inactive)	1 (inactive)
COc1cc2c(cc1OC)CN(C(=O)[C@H]1[C@@H]3C(=O)O[C@@H](c4ccccc4)[C@@H](c4ccccc4)N3[C@@H](c3ccccc3OCCO)[C@]13C(=O)Nc1ccc(C#CCCO)cc13)CC2	0.51	1.69 (inactive)	-0.442 (inactive)	0.749 (inactive)	1.54 (inactive)	3.11 (inactive)	-0.456 (inactive)	-0.542 (inactive)	-0.0397	-0.152	0.138 (inactive)	0.438	-2.16	1.23 (inactive)	0.211 (inactive)	0.0914 (inactive)
CCOc1cc(C(O)C2C=CC3C(=O)N(c4ccccc4)C(=O)C3N2Nc2ccc(C(C)C)cc2)ccc1O (centres undefined)	-1.14	-1.16 (inactive)	-0.988 (inactive)	1.15 (inactive)	0.779 (inactive)	1.68 (inactive)	-0.361 (inactive)	-1.34 (inactive)	-1.3	0.0891	0.429 (inactive)	0.828	-0.85	-4.72 (inactive)	0.415 (inactive)	0.241 (inactive)
COC(=O)[C@@]1(Cc2ccccc2)[C@H]2c3cc(C(=O)N4CCCC4)n(Cc4c(CO)[nH]cc(C)c4=O)c3C[C@H]2CN1C(=O)c1ccccc1	-0.789	1.01 (inactive)	-0.74 (inactive)	0.255 (inactive)	0.287 (inactive)	0.624 (inactive)	-0.384 (inactive)	0.156 (inactive)	-0.467	0.406	-0.528 (inactive)	0.704	-1.46	-5.81 (inactive)	0.754 (inactive)	0.672 (inactive)
CC=CC(O)C1C=CC2C(=O)N(C)C(=O)C2N1N(c1ccccc1)c1ccccc1 (centres undefined)	0.0376	0.554 (inactive)	-0.505 (inactive)	1.13 (inactive)	-0.531 (inactive)	0.823 (inactive)	-1.15 (inactive)	-0.321 (inactive)	-0.905	0.0116	0.212 (inactive)	0.414	0.0212	-0.125 (inactive)	0.341 (inactive)	0.365 (inactive)
C=CCOC(=O)[C@H]1[C@@H]2C(=O)O[C@@H](c3ccccc3)[C@@H](c3ccccc3)N2[C@@H](c2ccc(OCCOC(=O)[C@@H]3C[C@@H]4C(=O)N5CCC[C@H]5C(=O)N4[C@@H]3c3cccc(OCCO)c3)cc2)[C@]12C(=O)Nc1ccc(I)cc12	-0.536	0.509 (inactive)	-0.424 (inactive)	-0.49 (inactive)	3.85 (inactive)	1.29 (inactive)	0.021 (inactive)	-0.0471 (inactive)	-0.442	-0.0203	0.108 (inactive)	0.792	-1.66	2.03 (inactive)	0.351 (inactive)	0.557 (inactive)
COC(=O)c1c(CC[C@@H](CO)NC(=O)NCCc2c[nH]c3ccccc23)oc(C(=O)Cc2ccccc2)c1C(=O)OC	1.35	-1.46 (inactive)	1.31 (inactive)	-2.63 (inactive)	-0.771 (inactive)	-0.731 (inactive)	1.04 (inactive)	0.733 (inactive)	0.861	-0.406	1.4 (inactive)	0.713	-0.0066	-6.54 (inactive)	-0.216 (inactive)	-0.098 (inactive)
COCCCNC(=O)[C@@]1(Cc2ccccc2)N=C(c2ccc(OCCCO)cc2)O[C@H]1c1ccccc1CN=[N+]=[N-]	-0.708	-0.176 (inactive)	-0.78 (inactive)	-0.453 (inactive)	0.95 (inactive)	0.499 (inactive)	0.0347 (inactive)	0.134 (inactive)	-1.22	0.0607	0.596 (inactive)	0.801	-2.62	-3.07 (inactive)	0.0048 (inactive)	-0.194 (inactive)
CC(C)C(=C=CC[C@H](O)c1ccc(CO)o1)CCO	-0.0202	-1.56 (inactive)	-0.159 (inactive)	-2.12 (inactive)	0.0356 (inactive)	-0.132 (inactive)	-0.706 (inactive)	-0.741 (inactive)	0.152	0.102	0.352 (inactive)	0.792	1.27	-4.02 (inactive)	-0.301 (inactive)	-0.0779 (inactive)
CC1CC/C=C\[C@H]2OC34C=CCN(Cn5nnc6ccccc65)C(=O)[C@H]3N(CCCCCO)C(=O)[C@@H]4C2C(=O)O1 (some centres undefined)	0.786	0.0153 (inactive)	-0.88 (inactive)	0.374 (inactive)	0.193 (inactive)	0.0538 (inactive)	0.67 (inactive)	0.434 (inactive)	0.796	-0.148	-0.369 (inactive)	-0.745	-0.585	-3.77 (inactive)	-0.749 (inactive)	-0.2 (inactive)
C=C(CCCC)C(=O)CC[C@H](OC(=O)c1cccnc1)c1ccc(OCCO)cc1	-0.91	-0.329 (inactive)	-3.27 (inactive)	-0.816 (inactive)	1.09 (inactive)	1.32 (inactive)	-0.911 (inactive)	-0.855 (inactive)	-3.01	0.0322	0.0908 (inactive)	-0.543	-2.96	-5.21 (inactive)	0.457 (inactive)	0.433 (inactive)
CCOC(=O)[C@H]1C/C=C/C[C@H](C(=O)OCC)C(=O)O[C@H]2[C@@H](OC)O[C@H](CO)[C@@H](OC(=O)c3ccc(Br)cc3)[C@@H]2OC1=O	-0.349	-0.775 (inactive)	-1.77 (inactive)	-1.88 (inactive)	0.787 (inactive)	0.807 (inactive)	0.612 (inactive)	0.485 (inactive)	-2.49	-0.283	0.146 (inactive)	-0.103	-1.11	-1.2 (inactive)	-0.0241 (inactive)	0.237 (inactive)
CCCC1(C(=O)OC)C=C2C(=C(c3ccccc3)C(=O)C2C)CN1 (centres undefined)	-0.913	0.629 (inactive)	-1.85 (inactive)	-1.68 (inactive)	0.246 (inactive)	-0.0834 (inactive)	-0.0785 (inactive)	-0.181 (inactive)	-0.77	0.192	0.774 (inactive)	0.871	-0.105	-8.64 (active)	-0.323 (inactive)	-0.277 (inactive)
